Shown is part of a subset that was picked to be rich in hits.
miR-122 inh – activators of miR-122 sensor in Huh7 cells | Huh7 psiCHECK-miR122 Renilla luciferase sensor, 48 h | activation, % at 12.5 µM | 0.14% of 340,000 active;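 active = mean activation of 30% or more, with every replicate also reaching 30%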;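 also: 0% = median of neutral control wells and 100% = median of positive control wells; higher luciferase signal means stronger suppression of miR-122 activity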
* marks the source's active call; other numbers are inactive results.

SMILES | miR-122 inh
C[C@@H]1CN([C@H](C)CO)S(=O)(=O)c2ccc(/C=C/c3ccccc3)cc2O[C@H]1CN(C)C(=O)c1ccccc1 | -8
C[C@H](CO)N1C[C@H](C)[C@H](CN(C)C(=O)CC2CC2)Oc2cc(C3=CCCCC3)ccc2S1(=O)=O | -3
Cc1ccc(S(=O)(=O)N(C)C[C@@H]2Oc3cc(C#CC4CCCC4)ccc3S(=O)(=O)N([C@H](C)CO)C[C@@H]2C)cc1 | 3
CCC(=O)N(C)C[C@H]1Oc2ncc(C#Cc3ccccc3OC)cc2C(=O)N([C@H](C)CO)C[C@@H]1C | 5
CCC(=O)N(C)C[C@@H]1Oc2ncc(C#C[C@@H](C)O)cc2C(=O)N([C@@H](C)CO)C[C@@H]1C | 0
CO[C@@H]1CN(C)C(=O)c2ccc(NC(=O)c3ccccc3)cc2OC[C@H](C)N(C)C[C@@H]1C | -3
COc1cccc(S(=O)(=O)N(C)C[C@@H]2Oc3ncc(-c4ccc(F)cc4)cc3C(=O)N([C@H](C)CO)C[C@@H]2C)c1 | 6
C[C@H]1CN([C@@H](C)CO)S(=O)(=O)c2ccc(-c3ccncc3)cc2O[C@H]1CN(C)Cc1cncnc1 | -8
Cc1ccc(NC(=O)c2nc(C)n(-c3ccc([N+](=O)[O-])cc3)n2)cc1 | 43*
CC(=O)N(C)C[C@H]1Oc2cc(C#C[C@H](C)O)ccc2S(=O)(=O)N([C@H](C)CO)C[C@H]1C | 4
COc1ccc(C#Cc2ccc3c(c2)O[C@H](CN(C)C(=O)CN2CCOCC2)[C@H](C)CN([C@@H](C)CO)S3(=O)=O)cc1 | 54*
C/C=C/c1cnc2c(c1)C(=O)N([C@@H](C)CO)C[C@@H](C)[C@@H](CN(C)C(=O)Cc1cccnc1)O2 | -5
CCCNC(=O)C[C@H]1CC[C@@H]2[C@@H](COc3ccc(NC(=O)c4ccc(C(F)(F)F)cc4)cc3C(=O)N2C)O1 | 45*
C[C@H]1CN([C@@H](C)CO)S(=O)(=O)c2ccc(-c3ccc(C(=O)N(C)C)cc3)cc2O[C@@H]1CN(C)C(=O)C1CCOCC1 | -9
C[C@H]1CN([C@@H](C)CO)C(=O)c2cc(-c3cccnc3)cnc2O[C@@H]1CN(C)C(=O)Nc1ccc(F)cc1 | 9
CC(C)CC#Cc1cnc2c(c1)C(=O)N([C@@H](C)CO)C[C@H](C)[C@@H](CN(C)CC1CCOCC1)O2 | 2
COc1ccc(C(C(=O)NC2CCCCC2)N(C(=O)CCl)c2cccc(Cl)c2)cc1 (stereo unspecified) | 55*
COc1cccc(C#Cc2ccc3c(c2)O[C@H](CN(C)C(=O)c2ccccn2)[C@@H](C)CN([C@@H](C)CO)S3(=O)=O)c1 | -33
C[C@@H]1CN([C@@H](C)CO)S(=O)(=O)c2ccc(C#Cc3cccnc3)cc2O[C@H]1CN(C)C(=O)C1CC1 | -5
C[C@H]1CN([C@@H](C)CO)S(=O)(=O)c2ccc(C3=CCCCC3)cc2O[C@H]1CN(C)C(=O)CC1CC1 | 7
COc1cccc(-c2ccc3c(c2)O[C@@H](CN(C)C(C)=O)[C@@H](C)CN([C@H](C)CO)S3(=O)=O)c1 | -3
C[C@H]1CN([C@@H](C)CO)S(=O)(=O)c2ccc(-c3ccc(C#N)cc3)cc2O[C@H]1CN(C)C(=O)C1CC1 | -11
CCC(=O)Nc1ccc2c(c1)OC[C@H](C)N(C(=O)c1ccncc1)C[C@@H](C)[C@@H](OC)CN(C)C2=O | 1
C[C@H](CO)N1C[C@H](C)[C@H](CN(C)C(=O)Cc2ccccc2)Oc2ncc(C#CC3(O)CCCC3)cc2C1=O | 4
C[C@H]1CN([C@@H](C)CO)S(=O)(=O)c2ccc(-c3ccc(C(=O)N(C)C)cc3)cc2O[C@H]1CN(C)C(=O)C1CCC1 | 43*
SMILES | miR-122 inh
COCC#Cc1ccc2c(c1)O[C@H](CN(C)S(=O)(=O)c1ccc(OC)cc1)[C@H](C)CN([C@H](C)CO)S2(=O)=O | -120
C[C@H](O)C#Cc1cnc2c(c1)C(=O)N([C@H](C)CO)C[C@H](C)[C@H](CN(C)Cc1cncnc1)O2 | 3
CCCC#Cc1ccc2c(c1)O[C@@H](CN(C)C(=O)CC)[C@H](C)CN([C@@H](C)CO)S2(=O)=O | -85
C[C@H](CO)N1C[C@H](C)[C@H](CN(C)C(=O)C2CC2)Oc2cc(C#Cc3cccnc3)ccc2S1(=O)=O | -2
C/C=C/c1cnc2c(c1)C(=O)N([C@@H](C)CO)C[C@@H](C)[C@@H](CN(C)CC1CCOCC1)O2 | 0
CCCNC(=O)N(C)C[C@@H]1Oc2ncc(C#CCC(C)C)cc2C(=O)N([C@H](C)CO)C[C@H]1C | 7
CCCC#Cc1ccc2c(c1)O[C@H](CN(C)S(C)(=O)=O)[C@H](C)CN([C@@H](C)CO)S2(=O)=O | -10
C[C@@H]1CN([C@@H](C)CO)S(=O)(=O)c2ccc(C#Cc3ccccc3F)cc2O[C@@H]1CN(C)C(=O)Cc1ccncc1 | 57*
Cc1ccc(C)c(S(=O)(=O)NCCCc2ccccc2)c1 | -93
CC(C)CC#Cc1cnc2c(c1)C(=O)N([C@H](C)CO)C[C@H](C)[C@@H](CN(C)S(=O)(=O)c1ccccc1)O2 | -18
C[C@@H]1CN([C@@H](C)CO)C(=O)c2cccc(NS(=O)(=O)c3ccccc3)c2O[C@@H]1CN(C)Cc1ccc(C(=O)Nc2ccccc2N)cc1 | -181
CCCNC(=O)N(C)C[C@H]1Oc2cc(-c3ccccc3)ccc2S(=O)(=O)N([C@@H](C)CO)C[C@@H]1C | -34
COCC#Cc1ccc2c(c1)O[C@@H](CN(C)Cc1cncnc1)[C@H](C)CN([C@H](C)CO)S2(=O)=O | -6
CCCC(=O)OCCNc1cc(Sc2nccn2C)c2nonc2c1[N+](=O)[O-] | 62*
CN1C(=O)c2cc(NS(=O)(=O)c3ccc(Cl)cc3)ccc2OC[C@@H]2O[C@H](CC(=O)N3CCc4ccccc4C3)CC[C@H]21 | 33*
CN1C(=O)c2cc(NC(=O)NC3CCCC3)ccc2OC[C@H]2O[C@@H](CC(=O)O)CC[C@H]21 | -138
C[C@H](CO)N1C[C@H](C)[C@@H](CN(C)C(=O)Nc2ccc3c(c2)OCO3)Oc2cc(C#Cc3ccccc3)ccc2S1(=O)=O | -17
C[C@@H]1CN([C@H](C)CO)C(=O)c2cc(C#CC3(O)CCCC3)cnc2O[C@H]1CN(C)C(=O)C1CCCCC1 | -4
Cc1ccc(-c2ccc3c(c2)O[C@H](CN(C)Cc2cccc(C(=O)O)c2)[C@H](C)CN([C@H](C)CO)S3(=O)=O)cc1 | -16
CC(=O)N1[C@@H](CO)[C@H](c2ccccc2)[C@@H]1CNC(=O)CN1CCOCC1 | -108
CCCCCCNS(=O)(=O)c1ccc(Cl)s1 | -209
C[C@H]1CN([C@@H](C)CO)C(=O)c2cc(-c3cncnc3)cnc2O[C@@H]1CN(C)Cc1ccncc1 | -3
C[C@H]1CN([C@@H](C)CO)S(=O)(=O)c2ccc(-c3ccc(C(=O)N(C)C)cc3)cc2O[C@H]1CN(C)C(=O)C1CCOCC1 | 7
C[C@@H]1CN([C@@H](C)CO)S(=O)(=O)c2ccc(C#Cc3cccnc3)cc2O[C@H]1CN(C)CC1CCOCC1 | -9
CO[C@H]1CN(C)C(=O)c2cc(NC(C)=O)ccc2OC[C@@H](C)N(C(=O)c2ccccc2)C[C@@H]1C | 1
SMILES | miR-122 inh
CCC(=O)N(C)C[C@@H]1Oc2cc(C#C[C@@H](C)O)ccc2S(=O)(=O)N([C@@H](C)CO)C[C@@H]1C | 7
C[C@H](O)C#Cc1ccc2c(c1)O[C@H](CN(C)Cc1cncnc1)[C@@H](C)CN([C@H](C)CO)S2(=O)=O | -17
Cc1noc(C)c1NC(=O)N(C)C[C@@H]1Oc2ncc(C#CC3CCCCC3)cc2C(=O)N([C@H](C)CO)C[C@H]1C | 5
COCC(=O)N1[C@H](CO)[C@H]2c3ccccc3N(C(=O)c3ccccc3F)C[C@H]21 | 44*
O=C(C1CCOCC1)N1[C@H](CO)[C@H]2c3ccccc3NC[C@H]21 | 42*
C[C@H](CO)N1C[C@H](C)[C@@H](CN(C)C(=O)c2ccccc2F)Oc2ncc(C#Cc3ccc(F)cc3)cc2C1=O | -8
C[C@@H]1CN([C@H](C)CO)C(=O)c2cc(C#Cc3ccc(F)cc3)cnc2O[C@@H]1CN(C)CC1CCOCC1 | 3
CCCNC(=O)N1C[C@@H]2[C@H](c3ccccc31)[C@@H](CO)N2C(=O)C1CCOCC1 | 39*
